Bioassay records: PubChem BioAssay, several laboratories
GDH-TPI counter: inhibits GDH-TPI coupling enzymes, artifact for Mtb FBA screen; GDH-TPI coupled enzyme counterscreen, NADH absorbance; inhibition, % at 4.8 µM; hit rate 1.2% among 360,000; in the data active = inhibition above about 30%
BoNT A protease: BoNT A light chain protease inhibition; multiplex microsphere protease substrate cleavage, flow cytometry; inhibition, % at 10 µM; hit rate 0.17% among 360,000; AID 588499
Mtb FBA inh: Mtb fructose-bisphosphate aldolase inhibition. purified M. tuberculosis FBA, fluorescence read-out. inhibition, % at 1 µM. hit rate 2.3% among 360,000. AID 588726; in the data active = inhibition above about 27%
Autofluor counter: compound fluorescence in toxin protease inhibitor counterscreen; compound autofluorescence counterscreen, microsphere flow cytometry; stronger effect = higher value; fluorescence intensity (no concentration beside the values); hit rate 3.1% among 360,000; AID 624483; in the data active = fluorescence intensity above about 16000; inconclusive = no clear call, values can overlap the other calls
Anthrax LF inh2: blocks Bacillus anthracis lethal factor protease; AID 588501; multiplex microsphere protease cleavage assay, LF; P15917; inhibition, % at 10 µM; hit rate 0.12% among 360,000
BoNT-F LC inh: BoNT F light chain protease inhibition | hit rate 0.22% among 360,000 | Multiplex microsphere protease cleavage assay, flow cytometry | inhibition, % at 10 µM; in the data active = inhibition above about 35%, passing the limit was not always enough; inconclusive = no clear call, values can overlap the other calls
Each line names hits and unclear results; the compound was inactive in the other large screens. This is a sample that favours compounds with a hit; in the whole collection about 6.6% have one here. Rule as the data show it, unless noted: active = inhibition above about 30%; inconclusive = no clear call, values can overlap the other calls; inactive = below that.

O=C(COC(=O)CNS(=O)(=O)/C=C/c1ccccc1)Nc1cccc2ccccc12	none
CC(C)Cc1nnc(NS(=O)(=O)Cc2ccccc2)s1	Autofluor counter 21019
O=C(O)c1ccc2c(c1)C(=O)N(Cc1ccc3c(c1)OCO3)C2=O	Autofluor counter 23047
c1ccc(CNc2ncnc3c2cnn3-c2ccccc2)cc1	Autofluor counter 16180
C=CCn1c2ccccc2c(=O)c2cc(C#Cc3ccccn3)ccc21	Mtb FBA inh active
Cc1nc2ccc(NC(=O)c3cccc(C(F)(F)F)c3)cc2o1	Autofluor counter 22143
C[C@@H]1COC(=O)[C@@H](NC(=O)OCC2c3ccccc3-c3ccccc32)C/C=C\C[C@@H](CC(=O)N(CCO)Cc2ccccc2)C(=O)N1	none
COC(=O)c1[nH]c2cccc(OC)c2c1NC(=O)CN(C)CC1OCCO1	Autofluor counter 16319
Cc1ccc(S(=O)(=O)N2CCc3ccccc3C2CN2C(=O)c3ccccc3C2=O)cc1 (stereo not drawn)	none
Cc1cccc(C)c1OCC(=O)Nc1ncn[nH]1	none
CCOC(=O)C1CCCN(Cc2ccccc2OCC)C1 (stereo not drawn)	Autofluor counter 19086
CC(C)OCCCNC(=O)c1c(N)n(Cc2cccs2)c2nc3ccccc3nc12	Mtb FBA inh 34
CNc1cncc(-c2cccc(NS(C)(=O)=O)c2)n1	Mtb FBA inh 168
Cc1oc2c(c(C)cc3oc(=O)c(CC(=O)NCC(=O)NCC(=O)O)c(C)c32)c1C	BoNT-F LC inh inconclusive
COc1ccc(CCN(C)C(=O)CSc2ncnc3sccc23)cc1OC	none
Cc1c(C#N)c(=O)oc2ccc3ccccc3c12	Mtb FBA inh 115
O=C(c1ccc(Cl)c([N+](=O)[O-])c1)N1CCN(Cc2ccc3c(c2)OCO3)CC1	none
Cc1c(Cc2ccccc2)c(=O)oc2cc(O)cc(O)c12	Mtb FBA inh 114
C=CCNC(=O)C(=O)c1cccn1-c1ccsc1C(=O)OC	none
CCCN(CC(=O)Nc1ccccc1OC)C(=O)c1ccc(S(=O)(=O)Nc2ccccc2)cc1	none
Cc1csc(NC(=O)CSc2nc3[nH]c(=O)cc(O)c3s2)n1	GDH-TPI counter 31.8
CC(O)(c1cccnc1)c1nc(-c2ccoc2)cs1 (stereo not drawn)	none
CC(OC(=O)CN1C(=O)NC2(CCCC2)C1=O)C(=O)c1ccccc1 (stereo not drawn)	Autofluor counter inconclusive
CC12CN(NC(=O)c3ccccc3F)C3(C#N)CC1CCC23C (stereo not drawn)	none
COc1ccc2c(C(=O)c3ccc(Cl)cc3)n(CCCC(N)=O)[n+]([O-])c2c1	none
COc1cc(C#Cc2c(-c3cncn3C)n(C)c3ccc(-c4ccc5[nH]ccc5c4)cc23)cc(OC)c1	Mtb FBA inh 46
CCc1nc2c(OCc3ccccc3C(=O)OC)cccn2c1N(C)C(=O)Nc1ccccc1OC	none
COc1ccc(-n2c3c(c(=O)[nH]c2=O)C(NC(=O)c2ccncc2)(C(F)(F)F)C(=O)N3)cc1 (stereo not drawn)	none
Cn1cnnc1SCC(=O)c1ccc2c(c1)OCCO2	Autofluor counter 16723
CCCCNC(=O)C1(C)CCCCN1C(=O)c1cc2ccccc2s1 (stereo not drawn)	none
COc1ccc(-c2c(NC(=O)c3ccco3)oc3ccccc3c2=O)cc1	GDH-TPI counter 40
COc1ccccc1C(CNC(=O)c1cccc(S(=O)(=O)Nc2ccc(F)cc2)c1)N1CCCC1 (stereo not drawn)	Autofluor counter 25818
O=C1c2cc(S(=O)(=O)NCCCO)ccc2-c2ccc(S(=O)(=O)NCCCO)cc21	Autofluor counter 21753
COCCCn1c(=N)c(C(=O)NCC2CCCO2)cc2c(=O)n3cccc(C)c3nc21 (stereo not drawn)	Mtb FBA inh active
Cc1ccccc1Nc1nnc(SCC(=O)NC2CCCc3ccccc32)s1 (stereo not drawn)	none
CCC(C(=O)Nc1cnccn1)c1ccccc1 (stereo not drawn)	Autofluor counter 24267
Cc1ccc(CCNC(=O)C2CCCN(S(=O)(=O)c3c(C)noc3/C=C/N(C)C)C2)cc1 (stereo not drawn)	GDH-TPI counter 53.1
O=C(CSc1nnc(-c2ccco2)n1Cc1ccco1)Nc1ccccc1	none
CCc1c(C)c2cc(Cl)c(O)c(CN3CCCC3)c2oc1=O	Mtb FBA inh active
CCOc1ccc(-c2cncc3nccn23)cc1	Mtb FBA inh active
CCn1c(COc2cccc(C)c2)nnc1SCC(=O)CC(=O)Nc1ccccc1OC	Autofluor counter inconclusive, Anthrax LF inh2 inconclusive
Cc1cc(C)c(C)c(S(=O)(=O)NCc2ccc(C(=O)N3CCCCC3)cc2)c1C	BoNT-F LC inh inconclusive
COC(=O)/C(=N\Nc1ccc(Cl)cc1)Sc1nnc(-c2ccc(OC)cc2)n1C	none
CCOC(=O)CNc1nnc(SCC(=O)OCC)[nH]c1=O	BoNT-F LC inh inconclusive
O=c1c2ccccc2cnn1-c1ccc2ccccc2c1	Autofluor counter 23123
CC(C)CNC(=O)COC(=O)CNC(=O)c1cc(Cl)cc([N+](=O)[O-])c1	none
CN(C)c1ccc(C=O)c(Oc2ccccc2)c1	GDH-TPI counter 38
COC(=O)C(C)NC(=O)c1ccc(C(C)(C)C)cc1 (stereo not drawn)	none
COc1nn(CC(=O)N2N=C(C)CC2(O)C(F)(F)F)cc1[N+](=O)[O-] (stereo not drawn)	Autofluor counter 24478
Cc1c(C)c2c(OCC(=O)Nc3ccc(CCO)cc3)cc3c(c2oc1=O)CCC(C)(C)O3	Mtb FBA inh active
O=S1(=O)CC(N2CCCCC2)CN1Cc1cn(Cc2ccc(C(F)(F)F)cc2)nn1 (stereo not drawn)	none (no result: GDH-TPI counter, Mtb FBA inh)
COc1ccc(OCc2nnc(SCC(=O)Nc3nnc(C4CC4)s3)n2C)cc1	none
COCCn1c(COc2ccccc2)nnc1SCC(N)=O	BoNT A protease inconclusive, Autofluor counter 21005
CCCC(C)C(=O)NC1CCSC1=O (stereo not drawn)	Autofluor counter 16556
O=C(C1=C(O)C(=O)N(CC2CCCO2)C1c1ccccc1Cl)c1ccco1 (stereo not drawn)	none
COCc1c(C(=O)NCc2ccccc2CN2CCCC2)oc2ccccc12	none
CCCCOC(=O)C1=C(C)Nc2ncnn2C1c1cc(OC)c(OC)cc1OC (stereo not drawn)	Autofluor counter 23316
COC(=O)c1ccc(-c2n[nH]c(=O)c3ccccc23)cc1	BoNT A protease inconclusive, Autofluor counter 19671
CCOCCn1c(COc2ccccc2)nc2ccccc21	none
N#Cc1nc(-c2ccc(F)cc2)oc1N1CCCCC1	Mtb FBA inh 178
CC(C)Oc1cccc(C(=O)NC(=S)Nc2ccc(N3CCN(C)CC3)cc2)c1	Mtb FBA inh 85, BoNT-F LC inh inconclusive
COc1ccc(Cn2nnnc2C(c2cc3cc(C)cc(C)c3[nH]c2=O)N2CCOCC2)cc1 (stereo not drawn)	none
CCCSc1nc(NCc2ccco2)c2c3c(sc2n1)COC(C)(C)C3	Autofluor counter 17467
